# Experimental data: PubChem BioAssay
# The source made the active and inactive calls. Unless noted, no rule for the calls is given here.
# What was measured:
# [1] = resazurin metabolic signal in HepG2 cells – cell-based, resazurin fluorescence, 24 h, PK04 Diversity Set, profiling panel (AID 1172); conditions: HepG2 viability, higher = more signal
# [2] = budding yeast growth changes without added modifier – OD600, strain BY4716, 24 h, basal condition, primary screen (AID 1173); conditions: S. cerevisiae BY4716 growth, OD600, 24 h; higher = more signal, called active from +8 up or from −8 down
# [3] = viability profiling in MM1S myeloma cells – cell-based, resazurin fluorescence, basal, 24 h, PK04 Diversity Set, profiling panel (AID 1174); conditions: higher = more signal, called active from +8 up or from −8 down;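 also: MM1S multiple myeloma cell line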
# [4] = molecular target: Dihydroorotate dehydrogenase (quinone), mitochondrial (Plasmodium falciparum (isolate 3D7)) (UniProt Q08210); test: inhibition of P. falciparum DHODH – biochemical, C-terminal His tag, absorbance 600 nm, primary screen (AID 1175); conditions: PfDHODH enzyme, DCIP absorbance 600 nm; higher = more signal, called active from +8 up or from −8 down;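 also: recombinant parasite enzyme with a five histidine tag at its C terminus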
# Chain of Dihydroorotate dehydrogenase (quinone), mitochondrial (Plasmodium falciparum (isolate 3D7)) (Q08210 whole entry, looked up): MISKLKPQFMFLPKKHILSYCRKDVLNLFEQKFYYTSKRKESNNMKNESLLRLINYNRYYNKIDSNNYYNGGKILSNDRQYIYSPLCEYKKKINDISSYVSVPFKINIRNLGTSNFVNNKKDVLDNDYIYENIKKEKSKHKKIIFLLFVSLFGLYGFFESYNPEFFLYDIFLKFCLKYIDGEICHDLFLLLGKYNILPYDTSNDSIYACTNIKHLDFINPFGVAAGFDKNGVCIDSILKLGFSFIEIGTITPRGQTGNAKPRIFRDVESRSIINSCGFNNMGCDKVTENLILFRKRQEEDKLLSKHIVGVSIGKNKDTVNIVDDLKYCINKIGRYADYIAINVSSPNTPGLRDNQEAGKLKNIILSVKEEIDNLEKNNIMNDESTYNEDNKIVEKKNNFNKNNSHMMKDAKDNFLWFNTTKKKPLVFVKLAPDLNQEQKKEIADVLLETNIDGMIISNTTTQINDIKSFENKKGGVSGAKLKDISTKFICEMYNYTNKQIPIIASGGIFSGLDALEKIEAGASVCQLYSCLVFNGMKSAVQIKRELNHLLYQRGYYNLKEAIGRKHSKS
# [5] = inhibition of PAO1 biofilm formation – strain PAO1, LB-PBS medium, absorbance 600 nm, primary screen (AID 1176); conditions: P. aeruginosa PAO1 growth/biofilm, A600, 12 h; higher = more signal
# [6] = growth modulation of vineyard yeast isolate – strain RM11-1a, OD600, basal, 24 h, primary screen (AID 1177);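 also: cultures grown under basal conditions with no added stressor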; conditions: S. cerevisiae RM11-1a growth, OD600, 24 h; higher = more signal, called active from +8 up or from −8 down
# [7] = growth of efflux-deficient E. coli DRC39 – strain DRC39, OD650, 24 h, E. coli filamentation inducers, primary screen (AID 1178);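 also: growth measured as culture turbidity by optical density at 650 nm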; conditions: E. coli DRC39 acrAB, higher = more signal, called active from +8 up or from −8 down
# [8] = growth of efflux-deficient E. coli DRC39 – strain DRC39, OD650, 48 h, E. coli filamentation inducers, primary screen (AID 1179);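 also: screen aims at cell division blockers that make cells filament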; conditions: E. coli DRC39 delta-acrAB growth, higher = more signal, called active from +8 up or from −8 down
# [9] = viability profiling in RPMI8226 myeloma cells – cell-based, resazurin fluorescence, basal, 24 h, PK04 Diversity Set, profiling panel (AID 1180); conditions: higher = more signal;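 also: RPMI8826 multiple myeloma cell line at 5000 cells per well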
# [10] = molecular target: E3 ubiquitin-protein ligase XIAP (Homo sapiens) (UniProt P98170); test: small molecules binding XIAP protein – biophysical, small-molecule microarray, fluorescence 635 nm, primary screen (AID 1181); conditions: higher = more signal;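 also: score merges 667 nm emission and signal to noise over triplicate slides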
# Chain of E3 ubiquitin-protein ligase XIAP (Homo sapiens) (P98170 whole entry, looked up, the tested form may be a part): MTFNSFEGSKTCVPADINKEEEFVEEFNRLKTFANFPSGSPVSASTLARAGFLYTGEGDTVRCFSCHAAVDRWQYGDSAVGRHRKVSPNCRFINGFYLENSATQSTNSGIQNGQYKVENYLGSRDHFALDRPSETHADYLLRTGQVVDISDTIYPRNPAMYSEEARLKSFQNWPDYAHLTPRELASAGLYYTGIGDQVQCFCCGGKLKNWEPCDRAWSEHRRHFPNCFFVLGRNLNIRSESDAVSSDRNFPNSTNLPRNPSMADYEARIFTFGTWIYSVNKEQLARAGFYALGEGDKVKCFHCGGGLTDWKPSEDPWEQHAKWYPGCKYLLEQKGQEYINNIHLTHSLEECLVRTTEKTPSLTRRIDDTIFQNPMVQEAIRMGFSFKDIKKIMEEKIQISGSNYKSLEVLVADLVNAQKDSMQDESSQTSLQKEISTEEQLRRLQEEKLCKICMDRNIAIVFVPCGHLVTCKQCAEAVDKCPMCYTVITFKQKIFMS
# [11] = test system: XIP peptide (Xip251-270) binding; test: XIP fragment 251-270 binding compounds – biochemical, small-molecule microarray, fluorescence 635/667 nm, 0.1 µg/mL protein, primary screen (AID 1182); conditions: fluorescent protein binding, 635 nm, higher = more signal, called active from +8 up or from −8 down
# XIP peptide (Xip251-270) = test: compounds binding XIP fragment 251-270 – biochemical, small-molecule microarray, fluorescence 635/667 nm, 0.5 µg/mL protein, primary screen (AID 1183); conditions: fluorescence 635 nm, higher = more signal
# [12] = blood-stage malaria parasite viability loss – strain 3D7, DAPI fluorescence, 100 nL, primary screen (AID 1184);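 also: parasites grown inside human red blood cells in medium with human serum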; conditions: P. falciparum 3D7 growth, 3 d, higher = more signal
# [13] = molecular target: Homeobox protein Hox-A13 (Mus musculus) (UniProt Q62424); test: disruptors of Hoxa13 oligonucleotide interaction – biochemical, fluorescence polarization, labeled oligonucleotide, primary screen (AID 1185); conditions: Hoxa13:DNA binding, 15 min, higher = more signal, called active from +8 up or from −8 down
# Chain of Homeobox protein Hox-A13 (Mus musculus) (Q62424 whole entry, looked up): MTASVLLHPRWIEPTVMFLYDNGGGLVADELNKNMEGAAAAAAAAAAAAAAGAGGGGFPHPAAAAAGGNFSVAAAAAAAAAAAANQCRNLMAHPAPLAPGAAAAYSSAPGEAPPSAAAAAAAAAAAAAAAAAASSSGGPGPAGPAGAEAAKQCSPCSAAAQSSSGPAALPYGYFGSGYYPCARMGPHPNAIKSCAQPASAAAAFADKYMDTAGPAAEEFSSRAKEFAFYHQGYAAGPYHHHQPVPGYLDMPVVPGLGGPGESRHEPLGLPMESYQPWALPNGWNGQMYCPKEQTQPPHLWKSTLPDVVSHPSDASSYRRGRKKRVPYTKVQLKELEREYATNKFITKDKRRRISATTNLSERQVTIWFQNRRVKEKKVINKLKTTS
# [14] = blockers of DNA damage checkpoint Chk1 activation – imaging, HeLa, hydroxyurea, phospho-Chk1 antibody, percent positive cells, primary screen (AID 1186); conditions: hydroxyurea-induced phospho-Chk1 immunofluorescence imaging, higher = more signal
# [15] = blockers of DNA damage checkpoint Chk1 activation – imaging, HeLa, hydroxyurea, phospho-Chk1 nuclear intensity, primary screen (AID 1187); conditions: hydroxyurea-induced phospho-Chk1 immunofluorescence imaging, higher = more signal
Compound,z-score [1],z-score [2],z-score [3],composite z-score [4],z-score [5],z-score [6],z-score [7],z-score [8],z-score [9],composite z-score [10],composite z-score [11],composite z-score (XIP peptide (Xip251-270)),z-score [12],z-score [13],z-score [14],z-score [15]
COc1ccc([Si](C)(C)[C@H]2[C@H](CCn3cc([C@H](O)c4ccccc4)nn3)O[C@@]3(C(=O)N(c4ccccc4)c4ccccc43)[C@@H]2C)cc1,0.378,0.885 (inactive),-1.82 (inactive),0.413 (inactive),0.131 (inactive),2.12 (inactive),0.346 (inactive),0.0139 (inactive),-1.34,-0.316,-0.292 (inactive),0.505,-1.18,-3.4 (inactive),-0.282 (inactive),-0.513 (inactive)
C[C@@H](OCc1ccccc1)C1NC(=O)[C@@]23C(=O)N[C@@H](Cc4ccccc4)C2[C@H](C)[C@@]2(C)O[C@H]2C3/C=C/C/C=C\CNC(=O)[C@H](Cc2ccccc2)NC1=O (stereo partly drawn),-0.515,-1.29 (inactive),-0.614 (inactive),-0.199 (inactive),0.0359 (inactive),-0.658 (inactive),2.13 (inactive),0.5 (inactive),-0.302,-0.0565,-0.0678 (inactive),-0.0412,-2.45,-5.7 (inactive),0.0781 (inactive),0.544 (inactive)
C[N+](C)(C)CCCCCCNC(=O)[C@@H]1C[C@@H]2C(=O)N[C@@H](Cc3ccccc3)C(=O)N2[C@@H]1c1ccc(O)cc1,1.17,-0.471 (inactive),0.224 (inactive),-0.77 (inactive),0.615 (inactive),-0.0653 (inactive),0.457 (inactive),0.492 (inactive),0.25,-0.0882,1.13 (inactive),0.841,-0.324,-2.44 (inactive),0.459 (inactive),0.496 (inactive)
C=CC[C@@]12N=C(c3ccc(OCCCO)cc3)O[C@@H]1c1ccccc1N(Cc1ccccc1)C2=O,0.157,-0.848 (inactive),-2.58 (inactive),-0.162 (inactive),0.469 (inactive),0.632 (inactive),1.48 (inactive),0.666 (inactive),-2.37,0.322,0.799 (inactive),0.797,-2.42,-2.23 (inactive),0.0198 (inactive),0.552 (inactive)
CC(C)(C)OC(=O)CC[C@]1(C(N)=O)N=C(c2ccc(OCCCO)cc2)O[C@H]1c1ccccc1CN=[N+]=[N-],0.0283,0.632 (inactive),0.455 (inactive),0.369 (inactive),-0.568 (inactive),1.55 (inactive),2.09 (inactive),0.64 (inactive),0.282,0.108,-0.226 (inactive),0.819,-0.176,-4.12 (inactive),-0.198 (inactive),0.0796 (inactive)
CCOC(=O)C1=C[C@@H](C(C)(C)C)N(S(=O)(=O)c2ccc(C)cc2)[C@H]1c1ccccc1Cl,-0.421,1.51 (inactive),-0.763 (inactive),0.0477 (inactive),0.188 (inactive),1.73 (inactive),-0.544 (inactive),-0.468 (inactive),-1.74,0.227,0.646 (inactive),0.705,-1.65,0.649 (inactive),0.271 (inactive),-0.0709 (inactive)
CC(C)C[C@@H]1NC(=O)C([C@@H](C)OCc2ccccc2)NC(=O)[C@@]23C(=O)N[C@@H](Cc4ccccc4)C2[C@H](C)[C@@]2(C)O[C@H]2C3/C=C/CC/C=C/CNC1=O (stereo partly drawn),0.536,-1.78 (inactive),-0.0218 (inactive),-0.485 (inactive),0.261 (inactive),-0.435 (inactive),1.64 (inactive),0.212 (inactive),-0.417,-0.144,-0.0755 (inactive),0.677,-3.08,-6.51 (inactive),-0.799 (inactive),-0.574 (inactive)
COc1ccc(CCNC(=O)[C@@]2(Sc3ccc(C)cc3)CC(=O)N(Cc3cc(C(F)(F)F)cc(C(F)(F)F)c3)[C@@H]2c2ccc(CO)cc2)cc1,-0.392,-1.01 (inactive),-0.378 (inactive),-0.61 (inactive),0.112 (inactive),-0.83 (inactive),0.0664 (inactive),-0.331 (inactive),-0.395,0.536,-0.461 (inactive),0.705,0.264,-2.57 (inactive),0.132 (inactive),0.282 (inactive)
COC(=O)c1c(CC[C@@H](CO)NC(=O)N[C@@H](Cc2ccccc2)Cn2cc(-c3cncn3C)nn2)oc(C(C)=O)c1C(=O)OC,-0.649,-0.615 (inactive),0.448 (inactive),-2.95 (inactive),-1.25 (inactive),-0.688 (inactive),0.681 (inactive),0.438 (inactive),-0.332,0.14,0.606 (inactive),0.851,-2.06,-4.35 (inactive),-0.331 (inactive),-0.0353 (inactive)
COc1ccc(CC[C@H](O)c2cccc(OCC(=O)OC(C)(C)C)c2)cc1,0.657,-4.45 (inactive),-0.25 (inactive),-1.82 (inactive),0.475 (inactive),0.69 (inactive),0.791 (inactive),0.573 (inactive),-0.204,-0.121,0.809 (inactive),0.662,-1.03,-5.52 (inactive),-0.0884 (inactive),0.27 (inactive)
CCOC(=O)C1=C(C(=O)OCC)N(S(=O)(=O)CC[Si](C)(C)C)[C@H](c2ccccc2)CC1,0.95,1.77 (inactive),-2.4 (inactive),-0.493 (inactive),0.201 (inactive),1.73 (inactive),-0.203 (inactive),-0.238 (inactive),-4.03,-0.127,-0.177 (inactive),0.201,-1.81,-2.79 (inactive),-0.184 (inactive),-0.535 (inactive)
COCCOC(=O)N1C(=O)[C@@]2(c3cc(C#CCC(C(=O)OC)C(=O)OC)ccc31)[C@H](C(N)=O)[C@H]1C(=O)O[C@H](c3ccccc3)[C@H](c3ccccc3)N1[C@@H]2c1ccc(OCCO)cc1,0.58,1.53 (inactive),-0.456 (inactive),-0.383 (inactive),2.88 (inactive),3.39 (inactive),0.71 (inactive),0.108 (inactive),-1.81,0.0251,0.572 (inactive),0.813,-2.07,-0.183 (inactive),-0.153 (inactive),0.0973 (inactive)
C=CCC(OC(C)=O)[C@@H]1[C@@H](N(Cc2ccc(-c3cccc(C(F)(F)F)c3)o2)C(=O)Cc2ccc(F)cc2)c2cc(OCCCO)ccc2N1C(=O)c1ccc2ccccc2c1 (stereo partly drawn),0.589,-0.382 (inactive),0.81 (inactive),-1.26 (inactive),-0.194 (inactive),-0.423 (inactive),0.227 (inactive),0.369 (inactive),0.934,-0.224,-0.502 (inactive),-0.669,-0.681,-1.3 (inactive),0.627 (inactive),0.835 (inactive)
COC(=O)C1=CC(CCCO)=CC(C2CC2)N(Cc2cccc(OC(F)(F)F)c2)C=C1C(=O)OC (stereo not drawn),0.588,-1.76 (inactive),0.348 (inactive),-6.2 (inactive),0.034 (inactive),0.0808 (inactive),1.01 (inactive),1.1 (inactive),0.693,-0.22,0.737 (inactive),0.668,-1.37,-7.83 (inactive),-0.316 (inactive),-0.0702 (inactive)
CC(C)N1CC=CC23O[C@@H]4C=CCCOC(=O)C4[C@H]2C(=O)N(CCCCCO)[C@@H]3C1=O (stereo partly drawn),0.613,0.848 (inactive),0.988 (inactive),-0.727 (inactive),0.0126 (inactive),0.581 (inactive),1.01 (inactive),0.798 (inactive),1.42,0.0684,0.192 (inactive),-0.386,0.263,-3.86 (inactive),-0.389 (inactive),0.0936 (inactive)
[N-]=[N+]=NCc1ccccc1C[C@]1(C(=O)O)COC(c2ccc(OCCCO)cc2)=N1,0.24,0.59 (inactive),-0.591 (inactive),1.54 (inactive),0.37 (inactive),-0.163 (inactive),-0.149 (inactive),-0.0558 (inactive),-0.279,-0.445,-0.4 (inactive),0.264,1.24,-3.85 (inactive),0.0203 (inactive),-0.313 (inactive)
C=CCOC(=O)[C@@H]1[C@H]2C(=O)O[C@H](c3ccccc3)[C@H](c3ccccc3)N2[C@H](c2ccc(OCCOC(=O)[C@H]3C[C@H]4C(=O)NCC(=O)N4[C@H]3c3ccc(O)cc3)cc2)[C@@]12C(=O)Nc1ccc(I)cc12,-0.675,2.01 (inactive),-0.349 (inactive),-1.14 (inactive),3.08 (inactive),1.28 (inactive),-0.0185 (inactive),-0.282 (inactive),-0.331,-0.0669,1.34 (inactive),0.868,-1.69,1.52 (inactive),-0.804 (inactive),-0.762 (inactive)
CC(=O)NCCCC[C@@H]1NC(=O)[C@H]2C[C@@H](C(=O)NCCCCCC[N+](C)(C)C)[C@@H](c3ccc(O)cc3)N2C1=O,0.387,-0.0177 (inactive),0.319 (inactive),-1.03 (inactive),0.519 (inactive),-0.533 (inactive),-0.04 (inactive),-0.63 (inactive),-0.0771,-0.0062,0.265 (inactive),0.883,-0.0467,-2.81 (inactive),-0.207 (inactive),0.0348 (inactive)
